FBW7 activator: activators of human E3 ligase FBW7. AlphaScreen FBW7–phospho-cyclin E peptide binding, activator screen. AID 1259310. Q969H0. normalized activity (activation), % at 26.1 µM. hit rate 0.13% among 650,000; in the data active = normalized activity above about 1.9%;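 note: purified mutant Fbw7 with reduced substrate affinity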
TEAD-YAP block: TEAD-YAP interaction inhibition; HEK-TIYL cells, TEAD-Gal4/YAP UAS-luciferase luminescence; hit rate 1.4% among 640,000; inhibition, % at 9.12 µM; in the data active = inhibition above about 32%
GPR151 ag: activates the human receptor GPR151. activation, % at 11.2 µM. AID 1508602. PathHunter beta-arrestin GPR151 cells, luminescence. Q8TDV0. hit rate 1% among 650,000; in the data active = activation above about 4.9%
Target sequence (Q8TDV0 whole entry, looked up): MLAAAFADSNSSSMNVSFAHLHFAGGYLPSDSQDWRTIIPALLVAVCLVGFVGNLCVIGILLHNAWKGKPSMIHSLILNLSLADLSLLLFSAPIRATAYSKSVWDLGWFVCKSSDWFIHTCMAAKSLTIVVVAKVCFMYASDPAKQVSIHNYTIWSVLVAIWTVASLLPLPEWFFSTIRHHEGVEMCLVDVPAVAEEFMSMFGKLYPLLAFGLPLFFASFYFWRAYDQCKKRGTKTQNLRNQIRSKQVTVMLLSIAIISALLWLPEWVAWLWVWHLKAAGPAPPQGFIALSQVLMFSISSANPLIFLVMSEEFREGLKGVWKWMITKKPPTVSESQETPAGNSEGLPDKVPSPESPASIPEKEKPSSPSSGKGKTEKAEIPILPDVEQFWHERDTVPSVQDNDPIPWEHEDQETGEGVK
MITF primary: human MITF inhibition, primary screen; hit rate 0.91% among 650,000; AlphaScreen MITF homodimerization, bead proximity signal; inhibition, % at 2.6 µM; O75030; in the data active = inhibition above about 50%
Large screens that a line does not name were inactive. Shown are actives, neighbours in structure and some others; about 3.5% of the full set was active somewhere.

c1cc(Nc2ccc(N3CCOCC3)cc2)nc(NCc2ccc3c(c2)OCO3)n1	TEAD-YAP block 38
CCOC(=O)c1c(NC(=O)CC)sc2c1CC(C)(C)OC2	none
CC(=O)N1c2ccc(-c3csc(NC(=O)c4ccncc4)n3)cc2CC1C (centres undefined)	TEAD-YAP block 68.5
CC(=O)NC/C(C)=N\NC(=O)c1cccc(Cl)c1	none
CC(C)(C)c1ccc2oc(-c3ccc(N)cc3)nc2c1	TEAD-YAP block 69
Cc1nc2c(C(=O)NCC3CCCO3)cnn2c(C)c1Cc1ccccc1 (centres undefined)	none
Cc1cccc(NC(=O)Nc2cnn(-c3cccc(C(=O)Nc4cc(C)c(C)c(C)c4)c3)c2)c1	none
CC1CCCN(Cc2nc3c(c(=O)n(C)c(=O)n3C)n2Cc2ccc(Cl)cc2)C1 (centres undefined)	none
CC(C)(C)c1ccc(C(=O)NCCOc2ccccc2)cc1	TEAD-YAP block 36
Cc1cccc(-c2noc(CNC(=O)COc3ccc(Cl)cc3C)n2)c1	none
CCN(CC)CCCNc1nc2ccccc2c2nc(-c3ccncc3)nn12	TEAD-YAP block 80
Cn1c(=N)n(CC(=O)c2ccccc2)c2ccccc21	TEAD-YAP block 45
Cc1ccc(S(=O)(=O)N2C(=O)CCC2c2nc(-c3ccccn3)no2)cc1 (centres undefined)	TEAD-YAP block 39
Fc1cc(-c2nc(Nc3cccc(Cn4cncn4)c3)ncc2F)cc(N2CCOCC2)c1	TEAD-YAP block 88
Cc1ccc2ncnc(NCCc3ccccc3)c2c1	TEAD-YAP block 50
O=C(CSc1nnc2ccc(-c3ccccc3)nn12)NCc1ccccc1	TEAD-YAP block 41
Nc1ncnc(N/N=C/c2ccc(O)cc2O)c1[N+](=O)[O-]	MITF primary 81
CCOC(=O)C1CCN(C(=O)C2CCN(Cc3cc(OC)ccc3OC)CC2)CC1	none
Cn1c(=O)cc(N2CCN(c3cccc(Cl)c3)CC2)[nH]c1=O	TEAD-YAP block 37.8
Cc1ccc2nc(N3CCN(C=O)CC3)nc(-c3ccccc3)c2c1	FBW7 activator 2.1
COc1cc(C(=O)NC2CCCCCCC2)cc(OC)c1OC	none
COc1ccc(C2(C(=O)N3CCC(Nc4nc5c(c(=O)[nH]4)CCC5)CC3)CC2)cc1	FBW7 activator 1.9
CCOc1ccc(/C(O)=C2\C(=O)C(=O)N(c3nccs3)C2c2ccccc2)cc1 (centres undefined)	TEAD-YAP block 36
CC(C)Oc1ccc(Br)cc1/C=C1\SC(N)=NC1=O	none
Cc1c(C(=O)OCCOC(C)C)[nH]c2c1C(=O)CC(c1cccs1)C2 (centres undefined)	TEAD-YAP block 50.5
O=C(CNc1cccc2ccccc12)N/N=C/c1ccccc1O	none
COc1cc(/C=C2\C(=O)N(c3cccc(C(=O)O)c3)N=C2C)c(Br)cc1O	MITF primary 62
CCCCNC(=O)C1CCC(CN(Cc2c(Cl)cccc2Cl)S(=O)(=O)c2ccc(Br)cc2)CC1 (centres undefined)	none
COC(=O)c1ccccc1OC(=O)c1ccc2c(c1)C1C=CCC1C(C(=O)O)N2 (centres undefined)	MITF primary 68.3
Cc1cc2c(c(=O)[nH]1)C(=O)O/C2=C\c1cc([N+](=O)[O-])ccc1O	none
CCOc1ccccc1N1CCN(c2nnnn2-c2ccccc2)CC1	TEAD-YAP block 42
CCOC(=O)c1ccc(-n2c(C)c3cnc4nn(-c5ccccc5)c(=O)c-4cc3c2C)cc1	none
CC[C@H](C)[C@@H]1NC(=O)[C@@H]2C[C@H](NCc3cccc(Cl)c3)CN2C1=O	none
OCCC1CN(Cc2c[nH]c3ccccc23)CCN1CC1CCCCC1 (centres undefined)	none
Cc1c(C(=O)Nc2cccc(C(=O)O)c2)cccc1[N+](=O)[O-]	FBW7 activator 3.5
Cc1ccc(C(=O)CC(C(=O)O)n2nc(C)cc2C)cc1 (centres undefined)	none
O=C(CSc1ccc(Cl)cc1)Nc1nc2ccc(-c3ccncc3)cc2s1	TEAD-YAP block 77
NC1=NC(=O)/C(=C/c2cc(O)ccc2Cl)S1	TEAD-YAP block 39
CCCCN(C)CCCNC(=O)c1ccc(CNS(=O)(=O)c2ccc(F)cc2)cc1	none
Cc1cccc(NC(=S)NC(=O)c2cccc(Br)c2)n1	none
CCn1c2ccccc2c2cc(CN3CCN(Cc4cc(OC)c(O)c(OC)c4)CC3)ccc21	none
Cc1cc(C(=O)CSc2nnc3ccccn23)c(C)n1Cc1ccco1	TEAD-YAP block 61
O=C1CC(N2CCN(c3ccc(C(F)(F)F)cc3[N+](=O)[O-])CC2)C(=O)N1 (centres undefined)	none
Cc1cc(NC(=O)c2ccc3c(c2)OCCO3)on1	TEAD-YAP block 38

From PubChem BioAssay
